# Assay outcomes: PubChem, National Center for Advancing Translational Sciences (NCATS)
# Only some compounds are listed: those with a hit (about 21% of all), similar ones and a draw of the others.
# Pf growth 96h: inhibits malaria parasite growth, 96 h; P. falciparum luciferase reporter growth, 96 h; Potency, µM (top dose mostly 28.7 µM), usual class: inhibitors; hit rate 6.9% among 320,000
#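 Delayed-death screen, second-generation endpoint: infected erythrocytes, 2% hematocrit, 0.05% parasitemia final; 96 hours at 37 C, 5% CO2; luciferase detection reagent; luminescence decrease equals reduced growth.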
# SARS PLpro yeast: blocks SARS-CoV papain-like protease in a yeast assay | S. cerevisiae expressing SARS-CoV PLpro, growth rescue | Potency, µM (series often up to 32.9 µM), most hits filed as activators | hit rate 0.19% among 330,000; calls by dose curve; further: nearly all actives have a fitted effect of over 55% in size
# NS1 inh: influenza NS1 inhibition | Potency, µM (doses to about 46.1 µM) | hit rate 0.4% among 270,000; calls by dose curve; further: actives are rising curves; nearly all actives have a fitted effect of over 50% in size
#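 OD600 was taken as the measure of yeast growth restored by compound in an NS1-expressing S. cerevisiae strain. Cells had been washed out of glucose medium and diluted 1:100 into galactose -URA medium, pH 6.0.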
# Shiga inhibitor: Shiga toxin inhibition; inhibition, % at 38.7 µM; Vero cells, Shiga toxin protein synthesis inhibition reporter; hit rate 9.2% among 290,000; in the data active means inhibition mostly above about 28%, no sharp cut-off; inactive means mostly below about 43%
# Cycloheximide cs: counter-screen for Shiga toxin inhibitors: cycloheximide protein synthesis inhibition. cell reporter, cycloheximide protein synthesis inhibition counterscreen. AID 2314. hit rate 12% among 300,000. max response, %; in the data active means max response mostly above about 13%, no sharp cut-off; inactive means mostly below about 14%; further: read at 38.3 µM for the half of the compounds with a filed dose
# Pf growth 48h: P. falciparum growth inhibition at 48 hours (one generation); P. falciparum luciferase growth in erythrocytes, 48 h; Potency, µM (series often up to 28.7 µM), hits mostly inhibitors; hit rate 5.9% among 310,000
#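 Read-out is firefly luciferase luminescence from an integrated reporter in P. falciparum, so falling signal marks reduced parasite growth. Infected erythrocytes were at 2% hematocrit and 0.1% parasitemia (final) in Albumax-supplemented RPMI 1640.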
# Hits are given with their value; - = inactive; ? = inconclusive; . = not tested or not shown; [ ] = another dose, or the depositor's remark. Unless noted, the call rests on the fitted dose curve; in most records, active means well fitted inhibition curve with a large enough effect; inconclusive means small, poorly fitted or top-dose-only effect, or another doubt; inactive means no such curve, though single readings can be large or run the other way.
SMILES,Pf growth 96h,SARS PLpro yeast,NS1 inh,Shiga inhibitor,Cycloheximide cs,Pf growth 48h
CCN(c1ccc(C)cc1C)S(=O)(=O)c1nnc(NC(=O)C(C)(C)C)s1,?,-,-,-,-,10.4µM
CCCOc1ccc(N2C(=O)CC(SCc3nc4ccccc4[nH]3)C2=O)cc1 (centres undefined),-,-,-,-,-,-
OCC1(CCOc2ccccc2)CCN(C2Cc3ccccc3C2)CC1,?,-,-,-,-,8.28µM
C=C(C)C1Cc2nc(N)nc(C)c2C1 (centres undefined),-,-,-,-,-,-
COc1ccc(C)cc1NC(=O)C(Sc1nnc(Nc2ccccc2F)s1)c1ccccc1 (centres undefined),-,-,?,-,11,-
CCc1ccc(OC(C)C(=O)Nc2ccccc2C(=O)N2CCOCC2)cc1 (centres undefined),-,-,-,-,-,-
COc1ccccc1/C=C/C(=O)OCC(=O)Nc1cc(C(F)(F)F)ccc1N1CCOCC1,?,-,-,-,-,-
CC(C)c1onc(C(=O)NCc2ccccc2)c1[N+](=O)[O-],-,-,-,41,23,?
Cc1[nH]c(=O)[nH]c(=O)c1/C=N/NC(=O)CCCCCNC(=O)OC(C)(C)C,?,-,-,-,-,-
CC(C)CC(=O)Nc1ccc(Oc2ccc3c(c2)C(=O)NC3=O)cc1,13.1µM,-,-,-,-,-
CCOc1ccc(NC(=O)CCSc2ccc3ccccc3n2)cc1,-,-,-,-,15,-
Cc1ccc2c(c1)c1c3n2CCNC3CCC1 (centres undefined),-,-,-,-,-,?
CCC1=C(OC(=O)N(CC)CC)N2C(=O)OC(=NCCc3c[nH]c4ccccc34)[C@]2(C)[C@H]2C1=CC[C@H]1C(=O)N(CC(=O)OC)C(=O)[C@H]12,14.7µM,-,-,-,-,9.28µM
O=C(CNc1ccccc1)N/N=C/c1cn(-c2ccccc2)nc1-c1ccccc1,?,-,-,-,9.7,12µM
Cc1cc(C(=O)CSc2nc3ccc(Cl)cc3[nH]2)c(C)n1CC1CCCO1 (centres undefined),?,-,-,-,-,.
C=CCc1c(C)nc2c(C)cccc2c1SC(=N)N,14.7µM,-,-,-,-,?
COc1ccnc(Oc2ccc(F)cc2)c1C(=O)N/C=N/OCc1ccccc1,-,-,.,-,-,?
C/C(N)=C(/C#N)C(=O)CSc1cc(C)c2ccccc2n1,-,-,-,-,-,-
COc1cccc(NC(=O)c2cc(-c3ccccn3)nc3ccccc23)c1,?,-,.,.,.,?
O=C(NCCc1ccc(Cl)cc1)c1ccc(Cn2c(=O)[nH]c3ccccc3c2=O)cc1,?,-,.,.,.,?
Cc1ccc(NC(=O)CCn2c(=O)c3cccn3c3ccccc32)cc1C,-,-,-,26.5,-,?
O=C(N/N=C/c1ccc(C(F)(F)F)cc1)c1ccc(O)cc1,-,?,.,44.4,31.7,-
CCCOc1ccccc1OCC(=O)Nc1ccc(S(=O)(=O)N2CCCCC2)cc1,10µM,-,.,.,.,?
COCCCNC(=O)c1c(N)n(-c2ccc3c(c2)OCO3)c2nc3ccccc3nc12,-,-,-,-,-,6.6µM
O=c1oc2c(CN3CCCCC3)c(O)ccc2cc1-c1nc2ccccc2[nH]1,10.4µM,-,-,-,11.6,?
SMILES,Pf growth 96h,SARS PLpro yeast,NS1 inh,Shiga inhibitor,Cycloheximide cs,Pf growth 48h
O=C(NCc1ccccc1)c1cccc(S(=O)(=O)NCc2ccccc2)c1,?,-,-,-,-,-
CC(C)(CNC(=O)c1cc(Cl)c(O)c(Cl)c1)N1CCCCC1,-,-,-,-,-,-
O=C1NN=C(c2ccc(Br)cc2)CC1c1ccc(Cl)cc1 (centres undefined),-,-,-,-,-,-
CCCCNC(=O)C1CCN(Cc2ccc(OCc3ccccc3)cc2)CC1,?,-,-,63,26,-
CNC(=O)c1ccsc1NC(=O)c1sc2ccccc2c1Cl,-,-,-,-,22.4,-
CC(=O)c1ccc(-c2cc([C@H]3[C@H]4C=CC[C@@H](C)[C@@H]4C(=O)N3Cc3ccccc3)ccc2F)cc1,?,-,-,-,-,11.7µM
COC(=O)c1ccc(COc2ccc3c(c2)CCC3)o1,-,-,-,116.9,54.1,-
CCOc1cc(/C=C2\C(=O)N(CCC#N)N=C2C)ccc1OCC(N)=O,-,-,.,-,-,-
O=C(C1CC(=O)N(c2ccc(F)cc2)C1)N1CCCCCC1 (centres undefined),-,-,-,-,-,-
